# Experimental data as given in PubChem BioAssay AID1159580 (chemical genetic matrix, 2015).
# Screen size: about 5,500 compounds; about 2,000 (36%) were called active. Another 18% or so got no clear call; they are omitted. Some of the results follow. A number with no mark means an inactive call. Rule as the data show it: active = normalized growth mostly below about 0.91 (no sharp cut-off); inconclusive = no clear call, values can overlap the other calls; inactive = mostly above about 0.92.
# Test: chemical genetic growth profiling, strain panel (AID 1159580);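 also: tested at 20 µM; growth read once vehicle control cultures reached saturation at 30 °C; 1 = growth at the plate median or of vehicle wells; lower values mean less growth of the strain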
# Details: S. cerevisiae deletion strains, growth OD
# [1] = locus YAL021C, strain ccr4, active compounds read low
# [2] = locus YAL026C, strain drs2, active compounds read low
# [3] = locus YAL030W, strain snc1, active compounds read low
# [4] = locus YBL061C, strain skt5, active compounds read low
# [5] = locus YBR009C, strain hhf1, active compounds read low
# [6] = locus YBR023C, strain chs3, active compounds read low
# [7] = locus YBR171W, strain sec66, active compounds read low
# [8] = locus YBR231C, strain swc5, active compounds read low
# [9] = locus YBR279W, strain paf1, active compounds read low
# [10] = locus YCL011C, strain gbp2, active compounds read low
# [11] = locus YCL016C, strain dcc1, active compounds read low
# [12] = locus YCL061C, strain MRC1, active compounds read low
# [13] = locus YCL069W, strain vba3, active compounds read low
# [14] = locus YCR088W, strain abp1, active compounds read low
# [15] = locus YDL005C, strain med2, active compounds read low
# [16] = locus YDL040C, strain nat1, active compounds read low
# [17] = locus YDR001C, strain nth1, active compounds read low
# [18] = locus YDR069C, strain doa4, active compounds read low
# [19] = locus YDR137W, strain rgp1, active compounds read low
# [20] = locus YDR159W, strain sac3, active compounds read low
# [21] = locus YDR297W, strain sur2, active compounds read low
# [22] = locus YDR334W, strain swr1, active compounds read low
# [23] = locus YDR335W, strain msn5, active compounds read low
# [24] = locus YDR392W, strain spt3, active compounds read low
# [25] = locus YEL003W, strain gim4, active compounds read low
# [26] = locus YEL037C, strain rad23, active compounds read low
# [27] = locus YEL061C, strain CIN8 (second series), active compounds read low
# [28] = locus YER015W, strain faa2, active compounds read low
# [29] = locus YER016W, strain bim1, active compounds read low
# [30] = locus YER111C, strain swi4, active compounds read low
# [31] = locus YER155C, strain BEM2 (second series), active compounds read low
# [32] = locus YFR010W, strain ubp6, active compounds read low
# [33] = locus YGL167C, strain pmr1, active compounds read low
# [34] = locus YGL173C, strain kem1, active compounds read low
# [35] = locus YGL227W, strain vid30, active compounds read low
# [36] = locus YGL240W, strain doc1, active compounds read low
# [37] = locus YGL253W, strain hxk2, active compounds read low
# [38] = locus YHR013C, strain ard1, active compounds read low
# [39] = locus YHR027C, strain rpn1, active compounds read low
# [40] = locus YHR030C, strain SLT2, active compounds read low
# [41] = locus YHR079C, strain IRE1, active compounds read low
# [42] = locus YHR142W, strain chs7, active compounds read low
# [43] = locus YJL092W, strain hpr5, active compounds read low
# [44] = locus YJL095W, strain BCK1 (second series), active compounds read low
# [45] = locus YJL095W, strain BCK1, active compounds read low
# [46] = locus YJL115W, strain asf1, active compounds read low
# [47] = locus YJL129C, strain trk1, active compounds read low
# [48] = locus YJL154C, strain vps35, active compounds read low
# [49] = locus YJL164C, strain tpk1, active compounds read low
# [50] = locus YJL166W, strain qcr8, active compounds read low
# [51] = locus YJR066W, strain TOR1, active compounds read low
# [52] = locus YKL160W, strain elf1, active compounds read low
# [53] = locus YKR026C, strain gcn3, active compounds read low
# [54] = locus YKR091W, strain srl3, active compounds read low
# [55] = locus YLL001W, strain dnm1, active compounds read low
# [56] = locus YLL026W, active compounds read low
# [57] = locus YLL041C, strain sdh2, active compounds read low
# [58] = locus YLR027C, strain aat2, active compounds read low
# [59] = locus YLR113W, strain HOG1, active compounds read low
# [60] = locus YLR221C, strain rsa3, active compounds read low
# [61] = locus YLR258W, strain gsy2, active compounds read low
# [62] = locus YLR262C, strain YPT6 (second series), active compounds read low
# [63] = locus YLR320W, strain mms22, active compounds read low
# [64] = locus YLR342W, strain FKS1, active compounds read low
# [65] = locus YLR357W, strain rsc2, active compounds read low
# [66] = locus YLR370C, strain arc18, active compounds read low
# [67] = locus YLR384C, strain iki3, active compounds read low
# [68] = locus YML120C, strain ndi1, active compounds read low
# [69] = locus YMR058W, strain fet3, active compounds read low
# [70] = locus YMR125W, strain sto1, active compounds read low
# [71] = locus YMR129W, active compounds read low
# [72] = locus YMR205C, strain PFK2, active compounds read low
# [73] = locus YMR231W, strain pep5, active compounds read low
# [74] = locus YNL071W, strain lat1, active compounds read low
# [75] = locus YNL183C, strain NPR1, active compounds read low
# [76] = locus YNL209W, strain ssb2, active compounds read low
# [77] = locus YNL248C, strain rpa49, active compounds read low
# [78] = locus YNL322C, strain KRE1 (second series), active compounds read low
# [79] = locus YNR049C, strain mso1, active compounds read low
# [80] = locus YOR001W, strain rrp6, active compounds read low
# [81] = locus YOR070C, strain gyp1, active compounds read low
# [82] = locus YOR080W, strain dia2, active compounds read low
# [83] = locus YOR083W, strain WHI5, active compounds read low
# [84] = locus YOR106W, strain vam3, active compounds read low
# [85] = locus YOR231W, strain MKK1, active compounds read low
# [86] = locus YOR265W, strain rbl2, active compounds read low
# [87] = locus YOR270C, strain vph1, active compounds read low
# [88] = locus YOR290C, strain snf2, active compounds read low
# [89] = locus YPL051W, strain arl3, active compounds read low
# [90] = locus YPL078C, strain atp4, active compounds read low
# [91] = locus YPL106C, strain sse1, active compounds read low
# [92] = locus YPL240C, strain hsp82, active compounds read low
# [93] = locus YPL256C, strain CLN2, active compounds read low
compound,measurement,setting,value
COC1=CC(=O)C(C(=O)c2ccccc2)=CC1=O,normalized growth,[1],1.01
same,normalized growth,[2],0.992
same,normalized growth,[3],0.993
same,normalized growth,[4],1.01
same,normalized growth,[5],0.977
same,normalized growth,[6],0.988
same,normalized growth,[7],0.978
same,normalized growth,[8],0.972
same,normalized growth,[9],0.991
same,normalized growth,[10],0.971
same,normalized growth,[11],0.977
same,normalized growth,[12],0.978
same,normalized growth,[13],0.996
same,normalized growth,[14],0.987
same,normalized growth,[15],0.966
same,normalized growth,[16],0.981
same,normalized growth,[17],0.964
same,normalized growth,[18],0.965
same,normalized growth,[19],0.938
same,normalized growth,[20],0.949
same,normalized growth,"locus YDR195W, strain ref2",0.964
same,normalized growth,[21],0.967
same,normalized growth,[22],0.96
same,normalized growth,[23],0.97
same,normalized growth,[24],0.98
same,normalized growth,[25],0.976
same,normalized growth,[26],0.986
same,normalized growth,[27],0.98
same,normalized growth,[28],0.98
same,normalized growth,[29],0.974
same,normalized growth,[30],0.973
same,normalized growth,[31],0.975
same,normalized growth,[32],0.993
same,normalized growth,[33],0.975
same,normalized growth,[34],1
same,normalized growth,[35],0.986
same,normalized growth,[36],0.955
same,normalized growth,[37],0.987
same,normalized growth,[38],0.967
same,normalized growth,[39],0.966
same,normalized growth,[40],1.02
same,normalized growth,[41],1.02
same,normalized growth,[42],0.996
same,normalized growth,[43],0.968
same,normalized growth,[44],0.971
same,normalized growth,[45],1.02
same,normalized growth,[46],0.956
same,normalized growth,[47],0.941
same,normalized growth,[48],0.974
same,normalized growth,[49],0.988
same,normalized growth,[50],1.01
same,normalized growth,[51],0.94
same,normalized growth,[52],0.991
same,normalized growth,[53],0.993
same,normalized growth,[54],0.97
same,normalized growth,[55],0.972
same,normalized growth,[56],1
same,normalized growth,[57],0.98
same,normalized growth,[58],0.976
same,normalized growth,[59],1.02
same,normalized growth,[60],0.988
same,normalized growth,[61],0.997
same,normalized growth,[62],0.975
same,normalized growth,[63],0.981
same,normalized growth,[64],0.983
same,normalized growth,[65],0.946
same,normalized growth,[66],0.959
same,normalized growth,[67],0.979
same,normalized growth,[68],1
same,normalized growth,[69],0.966
same,normalized growth,[70],0.987
same,normalized growth,[71],1
same,normalized growth,[72],1
same,normalized growth,[73],0.991
same,normalized growth,[74],0.985
same,normalized growth,[75],0.969
same,normalized growth,[76],0.977
same,normalized growth,[77],0.992
same,normalized growth,[78],0.965
same,normalized growth,[79],0.964
same,normalized growth,[80],0.975
same,normalized growth,[81],0.977
same,normalized growth,[82],1
same,normalized growth,[83],0.991
same,normalized growth,[84],0.992
same,normalized growth,[85],1.04
same,normalized growth,[86],0.986
same,normalized growth,[87],1.01
same,normalized growth,[88],0.965
same,normalized growth,[89],0.984
same,normalized growth,[90],0.975
same,normalized growth,[91],0.927
same,normalized growth,[92],0.977
same,normalized growth,[93],1.04
COC1=CC(=O)C(O)=C/C1=C\C=C\c1ccccc1,normalized growth,[1],0.0637 (active)
same,normalized growth,[2],0.0627 (active)
same,normalized growth,[3],0.0587 (active)
same,normalized growth,[4],0.0684 (active)
same,normalized growth,[5],0.0623 (active)
same,normalized growth,[6],0.075 (active)
same,normalized growth,[7],0.0792 (active)
same,normalized growth,[8],0.0663 (active)
same,normalized growth,[9],0.068 (active)
same,normalized growth,[10],0.0594 (active)
same,normalized growth,[11],0.0807 (active)
same,normalized growth,[12],0.0651 (active)
same,normalized growth,[13],0.064 (active)
same,normalized growth,[14],0.0619 (active)
same,normalized growth,[15],0.0757 (active)
same,normalized growth,[16],0.244 (active)
same,normalized growth,[17],0.0607 (active)
same,normalized growth,[18],0.068 (active)
same,normalized growth,[19],0.292 (active)
same,normalized growth,[20],0.166 (active)
same,normalized growth,"locus YDR195W, strain ref2",0.115 (active)
same,normalized growth,[21],0.0591 (active)
same,normalized growth,[22],0.0652 (active)
same,normalized growth,[23],0.0631 (active)
same,normalized growth,[24],0.0929 (active)
same,normalized growth,[25],0.0583 (active)
same,normalized growth,[26],0.0597 (active)
same,normalized growth,[27],0.064 (active)
same,normalized growth,[28],0.0626 (active)
same,normalized growth,[29],0.0792 (active)
same,normalized growth,[30],0.076 (active)
same,normalized growth,[31],0.0935 (active)
same,normalized growth,[32],0.0686 (active)
same,normalized growth,[33],0.0977 (active)
same,normalized growth,[34],0.0694 (active)
same,normalized growth,[35],0.0665 (active)
same,normalized growth,[36],0.0868 (active)
same,normalized growth,[37],0.0562 (active)
same,normalized growth,[38],0.205 (active)
same,normalized growth,[39],0.064 (active)
same,normalized growth,[40],0.114 (active)
same,normalized growth,[41],0.111 (active)
same,normalized growth,[42],0.0751 (active)
same,normalized growth,[43],0.0609 (active)
same,normalized growth,[44],0.0603 (active)
same,normalized growth,[45],0.104 (active)
same,normalized growth,[46],0.0766 (active)
same,normalized growth,[47],0.0861 (active)
same,normalized growth,[48],0.0623 (active)
same,normalized growth,[49],0.0609 (active)
same,normalized growth,[50],0.0637 (active)
same,normalized growth,"locus YJL187C, strain SWE1, active compounds read low",0.0601 (active)
same,normalized growth,[51],-0.00301 (active)
same,normalized growth,[52],0.073 (active)
same,normalized growth,[53],0.0653 (active)
same,normalized growth,[54],0.0623 (active)
same,normalized growth,[55],0.0646 (active)
same,normalized growth,[56],0.0594 (active)
same,normalized growth,[57],0.0594 (active)
same,normalized growth,[58],0.0574 (active)
same,normalized growth,[59],0.173 (active)
same,normalized growth,[60],0.0618 (active)
same,normalized growth,[61],0.0601 (active)
same,normalized growth,[62],0.0834 (active)
same,normalized growth,[63],0.0845 (active)
same,normalized growth,[64],0.0656 (active)
same,normalized growth,[65],0.127 (active)
same,normalized growth,[66],0.0611 (active)
same,normalized growth,[67],0.0607 (active)
same,normalized growth,[68],0.0568 (active)
same,normalized growth,[69],0.0632 (active)
same,normalized growth,[70],0.0692 (active)
same,normalized growth,[71],0.0614 (active)
same,normalized growth,[72],0.088 (active)
same,normalized growth,[73],0.068 (active)
same,normalized growth,[74],0.0619 (active)
same,normalized growth,[75],-0.000893 (active)
same,normalized growth,[76],0.0644 (active)
same,normalized growth,[77],0.0693 (active)
same,normalized growth,[78],0.068 (active)
same,normalized growth,[79],0.0603 (active)
same,normalized growth,[80],0.069 (active)
same,normalized growth,[81],0.0623 (active)
same,normalized growth,[82],0.0977 (active)
same,normalized growth,[83],0.0654 (active)
same,normalized growth,[84],0.0683 (active)
same,normalized growth,[85],0.109 (active)
same,normalized growth,[86],0.0614 (active)
same,normalized growth,[87],0.0968 (active)
same,normalized growth,[88],0.0813 (active)
same,normalized growth,[89],0.0697 (active)
same,normalized growth,[90],0.0641 (active)
same,normalized growth,[91],0.102 (active)
same,normalized growth,[92],0.0581 (active)
same,normalized growth,[93],0.131 (active)
